{"source": "ChEMBL document CHEMBL3433997", "about": "“St. Jude Leishmania screening dataset” (2016)", "note": "Where “and” joins values, the source holds several entries; their conditions need not be identical. Equal values may be shown once."}
{"target": "Solute carrier family 2, facilitated glucose transporter member 1 (Homo sapiens) (UniProt P11166)", "sequence (P11166 whole entry)": "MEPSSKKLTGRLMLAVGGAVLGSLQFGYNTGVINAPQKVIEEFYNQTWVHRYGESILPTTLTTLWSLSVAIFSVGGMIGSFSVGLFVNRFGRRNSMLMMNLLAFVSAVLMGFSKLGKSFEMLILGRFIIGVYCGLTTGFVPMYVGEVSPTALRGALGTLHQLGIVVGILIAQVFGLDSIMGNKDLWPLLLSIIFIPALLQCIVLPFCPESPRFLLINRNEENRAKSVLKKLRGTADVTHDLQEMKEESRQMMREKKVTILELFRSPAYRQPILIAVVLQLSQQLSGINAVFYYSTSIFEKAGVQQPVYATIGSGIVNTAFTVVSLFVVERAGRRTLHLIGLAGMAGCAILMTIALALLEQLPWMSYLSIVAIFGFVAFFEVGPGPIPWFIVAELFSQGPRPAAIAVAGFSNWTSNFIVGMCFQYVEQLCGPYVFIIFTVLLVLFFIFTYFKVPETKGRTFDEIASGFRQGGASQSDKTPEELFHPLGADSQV", "assay": "ST_JUDE_LEISH: Cytotoxicity at 2uM final concentration against transgenic Leishmania Mexicana promastigotes LmGLUT1 that are glucose transport deficient and complemented with the human glucose transporter GLUT1. Activity is measured by DNA content using SYBR green in vitro", "assay_type": "functional", "units": {"inhibition": "%"}}
{"compound": "c1ccc(COc2ccc(C3CCCCC3)cc2)nc1", "inhibition": 0.38}
{"compound": "Oc1ccc(CCNc2nc(NCc3ccccc3-c3ccccc3)nc(N3CCCNCC3)n2)cc1", "inhibition": 0.19}
{"compound": "O=C(Nc1ccc(Cl)cc1)Nc1cccc(-c2cccc(-c3nc4ccccc4[nH]3)c2)c1", "inhibition": 1.17}
{"compound": "CCN1C(=O)C(CC(=O)Nc2cccc(Cl)c2)N(Cc2ccc(OC)c(OC)c2)C1=S", "note": "(stereo unspecified)", "inhibition": 0.59}
{"compound": "O=C(C=Cc1ccc(-c2ccccc2)cc1)N1CCC(CCN2CCC(c3c[nH]c4ccccc34)CC2)CC1", "inhibition": 2.14}
{"compound": "CCCCCCn1c(Sc2ccc(C#N)c([N+](=O)[O-])c2)nnc1-c1cc(OC)cc(OC)c1", "inhibition": 5.8}
{"compound": "Cc1ccccc1C1CCN(C2CCC(NC(=O)c3ccc4c(c3)-c3nocc3C(C)O4)CC2)CC1", "note": "(stereo unspecified)", "inhibition": 5.85}
{"compound": "CN(Cc1ccncc1)C(Cc1ccccc1)C1CCN(Cc2ccc(O)c(Cl)c2)CC1", "note": "(stereo unspecified)", "inhibition": 1.88}
{"compound": "CN(CCON1C(=N)N=C(N)NC1(C)C)c1ccccc1", "inhibition": -0.49}
{"compound": "CC(C)(C)Cn1cc(-c2ccc(C(=O)NCCc3ccc(S(C)(=O)=O)cc3)cc2)c(N)n1.CC(C)(C)Cn1ncc(-c2ccc(C(=O)NCCc3ccc(S(C)(=O)=O)cc3)cc2)c1N", "inhibition": 0.21}
{"compound": "CN(CCCNC(=S)NC12CC3CC(CC(C3)C1)C2)CCCNc1ccnc2cc(Cl)ccc12", "inhibition": -1.07}
{"compound": "Cc1c(Cl)cccc1S(=O)(=O)Nc1ccc(CCN2CCC(N)CC2)cc1", "inhibition": -2.63}
{"compound": "O=C(Nc1ccc2c(c1)OCO2)c1cc(-c2cccnc2)nc2ccc(Cl)cc12", "inhibition": 3.49}
{"compound": "Nc1c(-c2ccc(C(=O)NCCNCc3ccccc3)cc2)cnn1-c1ccc(C(F)(F)F)cc1", "inhibition": 3.28}
{"compound": "N#CCCN1CCN(Cc2cccc(-c3ccc(-c4nc5cc(C(F)(F)F)ccc5[nH]4)cc3)c2)CC1", "inhibition": 3.02}
{"compound": "COc1ccc2[nH]c(C)cc(=NN=Cc3ccccc3)c2c1", "inhibition": -2.87}
{"compound": "N#Cc1cccc(NC(=O)Nc2cccc(-c3cccc(-c4nc5cc(C(F)(F)F)ccc5[nH]4)c3)c2)c1", "inhibition": 2.08}
{"compound": "COc1ccc2nccc([C@@H](O)CN3CCC(NCc4cc5ccccc5nn4)CC3)c2c1", "inhibition": 6.88}
{"compound": "COc1ccc(CN2CCCC(N3CC4(OC3=O)c3ccccc3-c3ccccc34)C2)c(O)c1", "note": "(stereo unspecified)", "inhibition": 5.47}
{"compound": "FC(F)(F)c1ccc2c(NCCc3ccccc3)ccnc2c1", "inhibition": 4.24}
{"compound": "Cc1c(-c2ccccc2)ccc2[nH]cc(CC#N)c12", "inhibition": 1.56}
{"compound": "CCCCCCCNc1cc(C)nc2ccc(OC)cc12", "inhibition": 16.5}
{"compound": "Cc1ccccc1Oc1ccc(Nc2ccnc(Nc3cccc(C(N)=O)c3)n2)cc1C(F)(F)F", "inhibition": 4.26}
{"compound": "Cc1cccc2nc(-c3cccc(-c4ccc(NC(=O)Nc5ccc(Cl)c(Cl)c5)cc4)c3)[nH]c12", "inhibition": 0.3}
{"compound": "Clc1ccc(Cc2nc3ccccc3[nH]2)cc1Cl", "inhibition": 4.81}
{"compound": "COc1c(C2CCN(CCCCNC(=O)C=Cc3cc4cc(Cl)ccc4o3)CC2)ccc2c1CCCC2", "inhibition": 2.11}
{"target": "Hexose transporter 1 (Plasmodium falciparum) (UniProt O97467)", "assay": "ST_JUDE_LEISH: Cytotoxicity at 2uM final concentration against transgenic Leishmania Mexicana promastigotes LmPfHT that are glucose transport deficient and complemented with the Plasmodium falciparum hexose transporter. Activity is measured by DNA content using SYBR green in vitro", "assay_type": "functional"}
{"compound": "Nc1ncc(-c2ccc3nccc(-c4ccncc4)c3c2)cc1S(=O)(=O)N1CCOCC1", "inhibition": "3.05%"}
{"compound": "c1cc(CN2CCc3ccccc3CC2)cc(-c2c[nH]c3nc(NC4CCCC4)ncc23)c1", "inhibition": "-0.68%"}
{"compound": "CCOC(=O)c1cc(C(=O)NCCCCN2CCC(c3ccc(CC)cc3OCC)CC2)ccc1-c1ccc(C(F)(F)F)cc1", "inhibition": "8.59%"}
{"compound": "Cc1cc(NCCCCCCCCNc2cc(C)nc3ccccc23)c2ccccc2n1", "inhibition": "1.84%"}
{"compound": "O=C1C(c2ccccc2)=C(Nc2cccc([N+](=O)[O-])c2)c2ccccc21", "inhibition": "3.72%"}
{"compound": "CC(Sc1nc2sccc2c(=O)n1C)C(=O)Nc1ccc2c(c1)OCO2", "note": "(stereo unspecified)", "inhibition": "5.47%"}
{"compound": "COc1ccc2nc(C)cc(N/N=C/c3cccc([N+](=O)[O-])c3)c2c1", "inhibition": "7.38%"}
{"compound": "O=c1cc(NCCCNCc2cc(C(F)(F)F)ccc2Cl)[nH]c2ccccc12", "inhibition": "0.29%"}
{"compound": "C=C[C@H]1CN2CC[C@H]1C[C@H]2[C@H](O)c1ccnc2ccc(OC)cc12", "inhibition": "6.11% and -3.17% and 2.26%"}
{"compound": "CC(=O)N(Cc1ccc(CC(C)NCCc2cccc(Cl)c2)cc1)Cc1ccc(CC(C)NCCc2cccc(Cl)c2)cc1", "note": "(stereo unspecified)", "inhibition": "72.7%"}
{"compound": "O=C(/C=C/c1ccc([N+](=O)[O-])cc1)N1CCC(NS(=O)(=O)c2ccc(Br)cc2)CC1", "inhibition": "1.13%"}
{"compound": "CCOc1cc(C)ccc1C1CCN(CCN2CCC(CNC(=O)c3ccc(-c4ccc(C(F)(F)F)cc4)cc3)CC2)CC1", "inhibition": "2.7%"}
{"compound": "COc1ccc(N2CCN(c3nc(Nc4ccc(NC(C)=O)cc4)nc(N4CCCC4)n3)CC2)cc1", "inhibition": "1.16%"}
{"compound": "Cc1cc(O)c(C(C)C)cc1C1(c2cc(C(C)C)c(O)cc2C)OC(=O)c2ccccc21", "inhibition": "6.64%"}
{"compound": "c1ccc(COc2ccc(C3CCCCC3)cc2)nc1", "inhibition": "2.32%"}
{"compound": "Oc1ccc(CCNc2nc(NCc3ccccc3-c3ccccc3)nc(N3CCCNCC3)n2)cc1", "inhibition": "2.05%"}
{"compound": "O=C(Nc1ccc(Cl)cc1)Nc1cccc(-c2cccc(-c3nc4ccccc4[nH]3)c2)c1", "inhibition": "0.33%"}
{"compound": "CCN1C(=O)C(CC(=O)Nc2cccc(Cl)c2)N(Cc2ccc(OC)c(OC)c2)C1=S", "note": "(stereo unspecified)", "inhibition": "4.35%"}
{"compound": "O=C(C=Cc1ccc(-c2ccccc2)cc1)N1CCC(CCN2CCC(c3c[nH]c4ccccc34)CC2)CC1", "inhibition": "9.22%"}
{"compound": "CCCCCCn1c(Sc2ccc(C#N)c([N+](=O)[O-])c2)nnc1-c1cc(OC)cc(OC)c1", "inhibition": "6.04%"}
{"compound": "Cc1ccccc1C1CCN(C2CCC(NC(=O)c3ccc4c(c3)-c3nocc3C(C)O4)CC2)CC1", "note": "(stereo unspecified)", "inhibition": "4.08%"}
{"compound": "CN(Cc1ccncc1)C(Cc1ccccc1)C1CCN(Cc2ccc(O)c(Cl)c2)CC1", "note": "(stereo unspecified)", "inhibition": "2.51%"}
{"compound": "CN(CCON1C(=N)N=C(N)NC1(C)C)c1ccccc1", "inhibition": "0.33%"}
{"compound": "CC(C)(C)Cn1cc(-c2ccc(C(=O)NCCc3ccc(S(C)(=O)=O)cc3)cc2)c(N)n1.CC(C)(C)Cn1ncc(-c2ccc(C(=O)NCCc3ccc(S(C)(=O)=O)cc3)cc2)c1N", "inhibition": "1.16%"}
{"compound": "CN(CCCNC(=S)NC12CC3CC(CC(C3)C1)C2)CCCNc1ccnc2cc(Cl)ccc12", "inhibition": "0.09%"}
{"compound": "Cc1c(Cl)cccc1S(=O)(=O)Nc1ccc(CCN2CCC(N)CC2)cc1", "inhibition": "-0.88%"}
{"compound": "O=C(Nc1ccc2c(c1)OCO2)c1cc(-c2cccnc2)nc2ccc(Cl)cc12", "inhibition": "0.67%"}
{"compound": "Nc1c(-c2ccc(C(=O)NCCNCc3ccccc3)cc2)cnn1-c1ccc(C(F)(F)F)cc1", "inhibition": "2.76%"}
{"compound": "N#CCCN1CCN(Cc2cccc(-c3ccc(-c4nc5cc(C(F)(F)F)ccc5[nH]4)cc3)c2)CC1", "inhibition": "2.73%"}
{"compound": "COc1ccc2[nH]c(C)cc(=NN=Cc3ccccc3)c2c1", "inhibition": "0.32%"}
{"compound": "N#Cc1cccc(NC(=O)Nc2cccc(-c3cccc(-c4nc5cc(C(F)(F)F)ccc5[nH]4)c3)c2)c1", "inhibition": "1.85%"}
{"compound": "COc1ccc2nccc([C@@H](O)CN3CCC(NCc4cc5ccccc5nn4)CC3)c2c1", "inhibition": "7.17%"}
{"compound": "COc1ccc(CN2CCCC(N3CC4(OC3=O)c3ccccc3-c3ccccc34)C2)c(O)c1", "note": "(stereo unspecified)", "inhibition": "4.69%"}
{"compound": "FC(F)(F)c1ccc2c(NCCc3ccccc3)ccnc2c1", "inhibition": "5.12%"}
{"compound": "Cc1c(-c2ccccc2)ccc2[nH]cc(CC#N)c12", "inhibition": "3.54%"}
{"compound": "CCCCCCCNc1cc(C)nc2ccc(OC)cc12", "inhibition": "9.23%"}
{"compound": "Cc1ccccc1Oc1ccc(Nc2ccnc(Nc3cccc(C(N)=O)c3)n2)cc1C(F)(F)F", "inhibition": "3.48%"}
{"compound": "Cc1cccc2nc(-c3cccc(-c4ccc(NC(=O)Nc5ccc(Cl)c(Cl)c5)cc4)c3)[nH]c12", "inhibition": "-1.23%"}
{"compound": "Clc1ccc(Cc2nc3ccccc3[nH]2)cc1Cl", "inhibition": "4.08%"}
{"compound": "COc1c(C2CCN(CCCCNC(=O)C=Cc3cc4cc(Cl)ccc4o3)CC2)ccc2c1CCCC2", "inhibition": "0.56%"}
